Where a chain is given by its changes, count along the chain named.
Assays:
Test in all cases: protein-binding microarray (PBM); PBM: ~300 nM protein, 6 mM HEPES pH 7.8, 80 mM KCl, 0.5 mM EDTA, 0.5 mM EGTA, 6% glycerol, 35 ng/ul poly-dIdC, 1% milk, 1 h, room temperature; Ap Aiptasia and Nv Nematostella (sea anemones) / Co Capsaspora / Aq Amphimedon (sponge) / Dm Drosophila / Hu human; RHD is the Rel homology domain; high values mean tight binding
Conditions in all cases: dsDNA, one strand shown
GST-Ap-NF-kB RHD = target: T1, GST-Ap-NF-kB RHD (Exaiptasia pallida (Aiptasia), UniProt A0A913YAJ5 2-422)
T1 sequence: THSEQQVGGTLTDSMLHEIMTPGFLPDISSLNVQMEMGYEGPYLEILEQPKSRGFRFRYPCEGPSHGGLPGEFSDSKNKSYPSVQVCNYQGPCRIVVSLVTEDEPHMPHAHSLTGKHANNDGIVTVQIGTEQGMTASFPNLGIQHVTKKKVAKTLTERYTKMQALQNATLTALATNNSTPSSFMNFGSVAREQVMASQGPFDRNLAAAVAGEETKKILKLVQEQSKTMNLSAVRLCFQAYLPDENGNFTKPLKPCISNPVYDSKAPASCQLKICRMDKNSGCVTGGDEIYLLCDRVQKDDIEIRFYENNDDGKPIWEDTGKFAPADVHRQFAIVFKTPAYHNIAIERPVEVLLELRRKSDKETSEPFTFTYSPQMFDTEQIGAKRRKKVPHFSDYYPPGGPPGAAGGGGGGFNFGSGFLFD

[1] = target: T2, GST-Nv-NF-kB (Cys allele) (Nematostella vectensis, UniProt E5G601 2-411)
T2 sequence: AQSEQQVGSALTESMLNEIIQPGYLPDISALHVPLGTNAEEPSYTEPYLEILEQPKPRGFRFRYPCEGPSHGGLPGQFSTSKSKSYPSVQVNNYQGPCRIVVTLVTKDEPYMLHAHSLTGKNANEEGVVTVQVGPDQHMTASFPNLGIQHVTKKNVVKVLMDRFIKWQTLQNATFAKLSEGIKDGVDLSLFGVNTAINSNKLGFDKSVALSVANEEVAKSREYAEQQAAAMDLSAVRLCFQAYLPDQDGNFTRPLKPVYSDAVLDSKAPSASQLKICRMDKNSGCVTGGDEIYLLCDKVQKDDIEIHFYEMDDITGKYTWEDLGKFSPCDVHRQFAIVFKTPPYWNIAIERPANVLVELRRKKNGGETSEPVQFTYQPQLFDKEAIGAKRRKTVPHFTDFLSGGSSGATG

[2] = target: T3, GST-Nv-NF-kB (Ser allele) (Nematostella vectensis, UniProt A7UNT2 2-411)
T3 sequence: T2 sequence with Q21R, C66S, S207N, E215Q, V217A, E225K, A268E, D399E

GST-Co-NF-kB = target: T4, GST-Co-NF-kB (Capsaspora owczarzaki, UniProt F1ARL5 200-546)
T4 sequence: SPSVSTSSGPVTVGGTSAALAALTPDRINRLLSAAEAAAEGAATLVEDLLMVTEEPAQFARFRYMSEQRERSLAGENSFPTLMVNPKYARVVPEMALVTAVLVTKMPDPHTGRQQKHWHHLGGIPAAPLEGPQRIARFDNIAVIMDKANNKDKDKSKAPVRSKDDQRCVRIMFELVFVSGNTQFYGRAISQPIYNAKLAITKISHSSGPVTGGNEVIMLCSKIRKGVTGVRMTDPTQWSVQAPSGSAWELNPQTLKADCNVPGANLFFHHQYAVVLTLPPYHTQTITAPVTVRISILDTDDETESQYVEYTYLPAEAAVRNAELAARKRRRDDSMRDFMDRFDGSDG

GST-Dm-Relish = target: T5, GST-Dm-Relish (Drosophila melanogaster, UniProt Q94527 99-473)
T5 sequence: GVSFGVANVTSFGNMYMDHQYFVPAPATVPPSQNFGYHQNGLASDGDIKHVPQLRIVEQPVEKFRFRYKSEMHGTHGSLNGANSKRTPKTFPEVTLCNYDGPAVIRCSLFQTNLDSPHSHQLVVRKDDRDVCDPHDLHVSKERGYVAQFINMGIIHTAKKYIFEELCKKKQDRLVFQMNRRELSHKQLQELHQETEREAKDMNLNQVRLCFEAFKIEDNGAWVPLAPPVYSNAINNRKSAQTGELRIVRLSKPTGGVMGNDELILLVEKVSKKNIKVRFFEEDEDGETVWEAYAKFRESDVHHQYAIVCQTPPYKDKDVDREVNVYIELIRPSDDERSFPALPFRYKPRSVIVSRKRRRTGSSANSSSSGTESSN

GST-Aq-NF-kB = target: T6, GST-Aq-NF-kB (Amphimedon queenslandica, UniProt A9Y5G7 2-389)
T6 sequence: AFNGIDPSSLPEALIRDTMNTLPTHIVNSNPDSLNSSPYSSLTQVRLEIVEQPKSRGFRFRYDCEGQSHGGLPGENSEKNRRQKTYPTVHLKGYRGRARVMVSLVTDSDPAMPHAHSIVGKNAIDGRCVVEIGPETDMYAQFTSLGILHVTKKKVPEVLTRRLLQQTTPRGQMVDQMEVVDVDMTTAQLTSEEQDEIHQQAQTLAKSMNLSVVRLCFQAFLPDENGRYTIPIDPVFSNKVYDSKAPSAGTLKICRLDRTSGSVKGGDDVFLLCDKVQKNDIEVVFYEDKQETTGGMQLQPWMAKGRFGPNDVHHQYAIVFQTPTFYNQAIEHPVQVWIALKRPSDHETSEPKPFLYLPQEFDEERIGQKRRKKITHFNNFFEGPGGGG

Question: With “CCGATTAACATCAGGGGATAATATGATGTTAATCGGGTCTTGATTCGCTTGACGCTGCTG” as the sequence, how does the binding signal (GST-Ap-NF-kB RHD) read?
Answer: Its binding signal is 5.41 z-score.

Question: What about the binding signal [1] of the same sequence?
Answer: Its binding signal is 5.47 z-score.

Question: And the binding signal [2]?
Answer: Its binding signal is 7.02 z-score.

Question: What about the binding signal (GST-Co-NF-kB) of the same sequence?
Answer: The binding signal was 5.65 z-score.

Question: And the binding signal (GST-Dm-Relish)?
Answer: The binding signal was 2.58 z-score.

Question: What about the binding signal (GST-Aq-NF-kB) of the same sequence?
Answer: Its binding signal is 4.59 z-score.

Question: Which results are given for “CCGATTAACATCAACATGGGAATTGATGTTAATCGGGTCTTGATTCGCTTGACGCTGCTG”?
Answer: binding signal (GST-Ap-NF-kB RHD): 1.01 z-score; binding signal [1]: 2.42 z-score; binding signal (GST-Co-NF-kB): 1.5 z-score; binding signal (GST-Aq-NF-kB): 1.89 z-score

Question: For “CCGATTAACATCACGATTTTCCCTGATGTTAATCGGGTCTTGATTCGCTTGACGCTGCTG”, which binding signal (GST-Ap-NF-kB RHD) is on record?
Answer: Its binding signal is 3.77 z-score.

Question: And the binding signal [1]?
Answer: Its binding signal is 5.64 z-score.

Question: What about the binding signal [2] of the same sequence?
Answer: Its binding signal is 7.32 z-score.

Question: And the binding signal (GST-Co-NF-kB)?
Answer: The binding signal was 4.9 z-score.

Question: What about the binding signal (GST-Dm-Relish) of the same sequence?
Answer: The binding signal was 1.65 z-score.

Question: What about the binding signal (GST-Aq-NF-kB) of the same sequence?
Answer: Its binding signal is 4.47 z-score.

Question: Which results are given for “CCGATTAACATCACGGTGGGAAATGATGTTAATCGGGTCTTGATTCGCTTGACGCTGCTG”?
Answer: binding signal (GST-Ap-NF-kB RHD): 2.05 z-score; binding signal [1]: 2.39 z-score; binding signal (GST-Co-NF-kB): 2.77 z-score; binding signal (GST-Aq-NF-kB): 1.94 z-score

Question: Which binding signal (GST-Ap-NF-kB RHD) does the source give for “CCGATTAACATCACCGCTTCCCTTGATGTTAATCGGGTCTTGATTCGCTTGACGCTGCTG” here?
Answer: The binding signal was 1.62 z-score.

Question: What about the binding signal [1] of the same sequence?
Answer: Its binding signal is 1.86 z-score.

Question: What about the binding signal (GST-Co-NF-kB) of the same sequence?
Answer: Its binding signal is 1.46 z-score.

Question: What about the binding signal (GST-Aq-NF-kB) of the same sequence?
Answer: The binding signal was 2 z-score.

Question: What does the source list for “CCGATTAACATCACATCTTCCCCTGATGTTAATCGGGTCTTGATTCGCTTGACGCTGCTG”?
Answer: binding signal (GST-Ap-NF-kB RHD): 4.99 z-score; binding signal [1]: 6.11 z-score; binding signal [2]: 7.12 z-score; binding signal (GST-Co-NF-kB): 6.39 z-score; binding signal (GST-Dm-Relish): 2.45 z-score; binding signal (GST-Aq-NF-kB): 4.78 z-score
